ATXN viability: Viability Counterscreen for Primary qHTS for Inhibitors of ATXN expression | S2 cells (HEK-293 line with an ATXN2-luciferase reporter) viability, CellTiter-Fluor protease fluorescence, 24 h | Potency, µM (series often up to 56.7 µM), usual class: cytotoxic | 400,000 tested, 0.49% active | AID 651635, 2014; also: potency is read from the fitted curve at half-maximal effect; nearly all actives have a fitted effect of over 40% in size
HepG2 tox: qHTS for Inhibitors of TGF-b: Cytotox Counterscreen | HepG2 CAGA-GFP viability, ATP luminescence, 18 h | Potency, µM (doses to about 46.1 µM), for inactives: top-dose activity change, negative = cytotoxicity, hits mostly cytotoxic | 410,000 tested, 0.76% active | AID 588856, 2011; also: potency is read from the fitted curve at half-maximal effect
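CellTiter-Glo luminescence gave cytotoxicity after 18 hours at 37 degrees C. The cells were HepG2 CAGA-GFP in 1% FBS DMEM, stimulated with 500 pg/mL TGF-beta after compound addition. %Activity was normalised to no-cell wells (complete cell-killing) and DMSO (no toxicity), and curves were fitted and classified.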
TGFb SMAD3 inh: qHTS for Inhibitors of TGF-b | HepG2 CAGA-GFP TGF-b/SMAD3 reporter, GFP fluorescence, 18 h; TGF-beta stimulated, 500 pg/mL final | Potency, µM (top dose mostly 46.1 µM), inactives show at the top dose activity, negative = inhibition, most hits filed as inhibitors | 410,000 tested, 1.2% active; also: potency is read from the fitted curve at half-maximal effect; % is scaled to controls: 0 for no effect and ±100 for the full control effect; nearly all actives have a fitted effect of over 65% in size
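Read-out: total well GFP (ex488/em500-530) summed from mean per-cell fluorescence. Cells: HEPG2 CAGA-GFP, 1% FBS DMEM, 18 h at 37 degrees C with 500 pg/mL final TGF-beta. Unstimulated wells served as the full-inhibition control; stimulated DMSO wells = 0%.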
ATXN2 expr inh: Primary qHTS for Inhibitors of ATXN expression; HEK-293 ATXN2-luciferase reporter, luminescence, 24 h; Potency, µM (doses to about 57 µM), without a hit: at the top dose activity change, negative = inhibition, hits mostly inhibitors; 360,000 tested, 0.72% active; also: potency is read from the fitted curve at half-maximal effect; % is scaled to controls: 0 for no effect and ±100 for the full control effect; nearly all actives have a fitted effect of over 55% in size
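qHTS (up to 57 uM final) was run with 24 h compound exposure of reporter cells at 37 °C. Each well was multiplexed: SteadyGlo luminescence measured ATXN2-luciferase expression after a fluorogenic Gly-Phe-AFC viability readout (25 uM final).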
IL-1B inflam inh: qHTS for Inhibitors of Inflammasome Signaling: IL-1-beta AlphaLISA Primary Screen; THP-1 LPS/ATP IL-1B secretion, AlphaLISA, 16 h; stronger effect = lower value; activity change, % at 57.5 µM; 360,000 tested, 4.7% active; in the data active = activity change below about -50%; inconclusive = mostly about -30% to -49%; also: % is scaled to controls: 0 for no effect and ±100 for the full control effect
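Secreted IL-1B measured by AlphaLISA bead assay after 16 h compound exposure of THP-1 cells; compounds (final up to 57.5 uM) added 1 h before LPS (250 ng/mL) and ATP (1.25 mM) stimulation; lower signal means less secretion.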
The depositor's hits bear a star; i = inactive; ? = inconclusive; · = not tested or not shown; [ ] = remark or other dose. This is a sample that favours compounds with a hit; in the whole collection about 5.7% have one here. Unless noted, calls follow the shape of the dose curve; as a rule, active = well fitted curve in the direction sought with a large enough effect; inconclusive = small, poorly fitted or top-dose-only effect, or another doubt; inactive = no such curve, though single readings can be large; an effect the other way counts as inactive or inconclusive.

SMILES	ATXN viability	HepG2 tox	TGFb SMAD3 inh	ATXN2 expr inh	IL-1B inflam inh
C=CCNc1nc(Nc2ccc([N+](=O)[O-])cc2)nc(N2CCCC2)n1	i	-2%	-18%	-23%[11.3 µM]	-63*
CCN1CCN(C(=O)c2cnn(-c3ncc4c(n3)-c3ccccc3CCC4)c2COC)CC1	i	·	·	·	·
Cc1cc(C)cc(NS(=O)(=O)c2ccc3[nH]cc(C(=O)NCc4ccccc4Cl)c(=O)c3c2)c1	?	-36%	13µM*	-37%	·
Cc1cc2c(n1-c1ccc(C(=O)NCC(C)c3ccccc3)cc1)CCCC2 (centres undefined)	i	-62%	?	0%	·
CC(C)(C)[C@H]1CCC(=O)N(CCSc2ccc(Br)cc2)CC1	·	-64%	?	·	·
Cn1c(=O)n(C)c2cc([N+](=O)[O-])c(N3CCN(C(=O)c4ccc(Cl)cc4)CC3)cc21	i	-4%	-10%	5%	-80*
Cc1sc(NC(=O)c2ccco2)c(C(c2cccnc2)N2CCC(C)CC2)c1C (centres undefined)	?	-9%	?	?	-55*
COc1ccccc1NS(=O)(=O)c1cc(N/C(=N/S(=O)(=O)c2ccccc2)c2ccc(F)cc2)ccc1Cl	i	-11%	2%	·	?
Cc1cccc(N2CCN(C(=S)Nc3ccc4nc(N5CCN(C)CC5)cc(C)c4c3)CC2C)c1 (centres undefined)	·	10µM*	?	·	-72*
O=C1OC(c2ccccc2)=N/C1=C/c1cccc(OC(=O)c2cccs2)c1	i	2%	-7%	6%	-52*
CC(C)CC1C(=O)N(Cc2cn(CCC3OCCO3)nn2)CCS(=O)(=O)N1Cc1ccc(-c2ccccc2)cc1 (centres undefined)	?	-44%	?	?	-9
Fc1ccc(CCNC(=S)Nc2ccc(F)cc2)cc1	i	-3%	22%	25%	2
COc1ccc(C)cc1NC(=O)N1CCC(CN2CCOCC2)CC1	·	-2%	3%	·	·
NCCCCCc1nnc(SCc2ccc(F)cc2)o1	i	-5%	9%	-6%	·
CCc1nc(C)c(C(=O)N2CCCC(C(=O)Nc3cccc(-c4cccc(C)c4)c3)C2)o1 (centres undefined)	i	-12%	-26%	-19%	-82*
COC(=O)c1sccc1S(=O)(=O)N1CCC(n2c(CC3CCCC3)nc3cccnc32)CC1	i	·	·	·	·
CCOc1ccc(N(CC)S(=O)(=O)N2CCCC(C(=O)Nc3cc(Cl)ccc3C)C2)cc1 (centres undefined)	·	-24%	-25%	·	·
CCN(CC)c1ccc(NC(=O)C(C)C)cc1	i	-24%	?	7%	-5
Cc1cc(C(=O)N/N=C/c2ccc([N+](=O)[O-])s2)n[nH]1	?	18µM*	11µM*	14µM*	-6
O=C(N/N=C/C(Br)=C/c1ccccc1)C1CC1	i	-16%	-3%	16%	-76*
CCOCCCN(C(=O)Cn1nnc(-c2ccc(C)o2)n1)C(C(=O)NC1CCCC1)c1ccc(C)o1 (centres undefined)	i	7%	-22%	0%	-52*
COc1ccc(OC(F)(F)F)cc1CC1(C)C(=O)Nc2cccc(Cl)c21 (centres undefined)	?	-92%	?	?	0
Cc1ccc(-c2cc(-c3ccccc3C)[nH]n2)c(O)c1	i	-50%	?	49%	-11
O=C(NCc1ccco1)c1ccc([N+](=O)[O-])o1	i	0%	7%	3%	-61*
CC(=NNC(=S)SCc1ccccc1)c1ccccn1	?	-32%	?	?	-3
SMILES	ATXN viability	HepG2 tox	TGFb SMAD3 inh	ATXN2 expr inh	IL-1B inflam inh
CCN1CCCC1CNC(=O)C1CCN(Cc2nc(-c3cccc(Br)c3)oc2C)CC1 (centres undefined)	i	-112%	-1%	?	-83*
CN(C)S(=O)(=O)c1ccc(N2CCCC2)c(C(=O)Nc2nc3ccc(F)cc3s2)c1	?	10%	?	10%	-51*
CC(=NNc1nc2ccccc2s1)c1ncccn1	1.4µM*	-36%	0.79µM*	?	0
Cc1ccc(NC(=O)CNc2cccc(S(=O)(=O)N3CCCC3)c2)cc1F	i	-8%	?	-26%	-67*
C=CCc1c(C)nc(-c2ccccc2)nc1Nc1ccc(O)cc1	?	-24%	?	?	-97*
O=C(CN1CCC(Cc2ccccc2)CC1)NC(=O)NCc1ccccc1	i	-18%	?	-10%	-52*
Cc1c(C(=O)OCc2ccccc2)[nH]c2c1C(=O)CC(c1ccco1)C2 (centres undefined)	?	-44%	2.5µM*	-13%	0
N#CCCn1cc(C(=O)O)c(-c2ccc3ccccc3c2)n1	i	-7%	-13%	-4%	1
O=C(/C=C/c1cccnc1)c1ccc(F)c(F)c1	i	-6%	-9%	-21%	-75*
CCCCC(=O)N(C)c1c(CC)nc2c(OCC3CCCCC3)cccn12	i	-50%	?	?	-22
CCC1=NN(C(=O)c2cccc(Br)c2)C(O)(c2ccc(Br)cc2)C1 (centres undefined)	?	-35%	8.9µM*	?	138
COC(=O)c1cc(Cl)ccc1OC	i	·	·	7%	·
Cc1ccccc1S(=O)(=O)Nc1nc2ccccc2nc1Cl	i	1%	26%	5%	0
O=C(N/N=C/c1ccc([N+](=O)[O-])o1)c1cc2c(ccc3ccccc32)o1	i	-19%	-8%	-34%	-13
N#Cc1ccccc1NC(=O)C1SC(=Nc2ccccc2)C(C(=O)Nc2ccc(Cl)cc2)=C1N (centres undefined)	i	-97%	?	?	-84*
Cc1ccc(NC2=C(Cl)C(=O)OC2OC(=O)c2ccco2)c(C)c1 (centres undefined)	?	-44%	-27%	2%	0
CCCN(CCC)CCNC(=O)c1cc(-c2ccc(Br)s2)nc2ccccc12	32µM*	-21%	0%	0%	·
O=C(Nc1ccc(C(F)(F)F)cc1)c1cc(S(=O)(=O)NC2CCCCC2)ccc1F	?	-103%	13µM*	?	·
O=C(NCCN1CCC(n2c(=O)[nH]c3ccccc32)CC1)c1cccc2c1-c1ccccc1C2=O	i	·	·	6%	-95*
COc1ccc(NC(=O)c2cc(C)nc3ccccc23)cc1S(=O)(=O)N1CCOCC1	i	-13%	9%	-21%	-17
N#Cc1ccc(Nc2nc(-c3ccccc3)c(C(=O)c3ccccc3)s2)cc1	?	11µM*	?	?	-52*

Bioassay records (PubChem)
